# Results filed as inconclusive are left out. Active and inactive are the calls of the source. The calls were made as follows, unless noted: active = hit-call score of the fitted dose curve at least 0.9, where 1 is the maximum; inactive = score below 0.9.
# What was measured:
# [1] = ACEA_ER_80hr: ACEA Biosciences xCELLigence Real-Time Cell Analysis on Estrogen Receptor Agonism for Proliferation (AID 2282667; active = hit-call score of the fitted dose curve at least 0.9, where 1 is the maximum); settings: T47D proliferation, impedance (xCELLigence), 80 h
# Procedure, shortened: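 Impedance readout (RT-CES) of T47D proliferation at 80 h post-dose; gain of signal vs DMSO baseline. Compounds: 8 conc, 1:4 serial, top 100 uM final, ≤0.5% DMSO; biological duplicate.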
# [2] = ATG_CRE_CIS: Attagene CIS-FACTORIAL HepG2 Assay for human cAMP Responsive Element (CRE) binding protein 3 (AID 2282926); settings: HepG2 CRE cis-reporter, Attagene multiplexed mRNA; actives raise or lower the signal
# Procedure, shortened: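 Readout: fluorescently labelled reporter transcripts resolved by capillary electrophoresis after RT-PCR, taken 24 h post-dosing in transfected HepG2. Endogenous transcription factor activity drives each cis-element reporter; gain or loss of signal fitted relative to DMSO control.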
# [3] = biological target: CCAAT/enhancer-binding protein beta (Homo sapiens) (UniProt P17676); experiment: ATG_C_EBP_CIS: Attagene CIS-FACTORIAL HepG2 Assay for human CCAAT/Enhancer Binding Protein (C/EBP) beta (AID 2282927); settings: HepG2 Attagene cis-factorial transcription factor reporter; actives raise or lower the signal
# CCAAT/enhancer-binding protein beta (Homo sapiens), sequence (P17676 whole entry, looked up): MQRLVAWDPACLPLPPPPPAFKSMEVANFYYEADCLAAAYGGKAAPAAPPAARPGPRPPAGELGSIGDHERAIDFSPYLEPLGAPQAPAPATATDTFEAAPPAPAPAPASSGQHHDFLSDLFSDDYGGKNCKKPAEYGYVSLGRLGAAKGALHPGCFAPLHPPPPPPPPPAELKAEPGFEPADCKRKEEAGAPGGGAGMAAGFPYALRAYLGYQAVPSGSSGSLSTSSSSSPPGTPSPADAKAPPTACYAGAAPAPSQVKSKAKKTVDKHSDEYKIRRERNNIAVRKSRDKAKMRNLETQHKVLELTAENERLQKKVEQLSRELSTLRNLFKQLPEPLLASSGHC
# Procedure, shortened: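 RT-PCR/capillary electrophoresis fluorescence of reporter mRNA, 24 h post-dose, in HepG2 cells carrying transfected cis-promoter reporter units. Bidirectional curve fitting against DMSO baseline captures gain or loss of signal.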
# [4] = ATG_CMV_CIS: Attagene CIS-FACTORIAL HepG2 Assay for human CMV (Internal Marker) (AID 2282928); settings: HepG2 CMV promoter reporter, transcription factor profiling; actives raise or lower the signal;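 also: endpoint acts as a background internal control marker rather than a target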
# Procedure, shortened: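 24 h chemical treatment, HepG2 with transient multi-reporter transfection; RNA → oligo(dT) RT → PCR → 6-FAM extension → HpaI digest → CE fluorescence. Bidirectional fit, DMSO negative control.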
# [5] = biological target: Aryl hydrocarbon receptor (Homo sapiens) (UniProt P35869); experiment: ATG_Ahr_CIS: Attagene CIS-FACTORIAL HepG2 Assay for human Aryl Hydrocarbon Receptor (Ahr) (AID 2282930); settings: HepG2 AhR cis-factorial reporter transcription; actives raise or lower the signal
# Aryl hydrocarbon receptor (Homo sapiens), sequence (P35869 whole entry, looked up): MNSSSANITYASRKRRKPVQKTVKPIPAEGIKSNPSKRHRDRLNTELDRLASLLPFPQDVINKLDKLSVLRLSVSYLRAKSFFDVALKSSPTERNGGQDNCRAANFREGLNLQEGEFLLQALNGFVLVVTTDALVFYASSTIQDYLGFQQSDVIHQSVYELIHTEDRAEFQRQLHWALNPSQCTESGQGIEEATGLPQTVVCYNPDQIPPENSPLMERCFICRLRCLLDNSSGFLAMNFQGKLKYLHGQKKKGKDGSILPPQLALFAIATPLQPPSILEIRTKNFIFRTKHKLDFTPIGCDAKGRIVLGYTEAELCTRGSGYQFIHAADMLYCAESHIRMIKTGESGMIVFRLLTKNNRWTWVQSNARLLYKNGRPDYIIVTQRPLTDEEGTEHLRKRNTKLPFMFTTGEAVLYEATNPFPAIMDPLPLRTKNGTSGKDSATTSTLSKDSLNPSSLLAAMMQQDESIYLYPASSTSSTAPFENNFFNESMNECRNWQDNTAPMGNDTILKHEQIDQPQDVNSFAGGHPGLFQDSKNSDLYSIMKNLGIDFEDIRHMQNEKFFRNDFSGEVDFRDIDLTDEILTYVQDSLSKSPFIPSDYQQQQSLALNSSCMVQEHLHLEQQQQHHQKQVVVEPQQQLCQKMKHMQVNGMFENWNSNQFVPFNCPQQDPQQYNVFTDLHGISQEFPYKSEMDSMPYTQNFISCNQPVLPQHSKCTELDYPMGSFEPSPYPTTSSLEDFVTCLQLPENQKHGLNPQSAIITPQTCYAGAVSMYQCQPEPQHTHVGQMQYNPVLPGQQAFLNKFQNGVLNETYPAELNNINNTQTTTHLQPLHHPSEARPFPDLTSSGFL
# Procedure, shortened: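 HepG2 cells transiently transfected with cis-element-driven multiplexed reporter transcription units; endogenous transcription factor activity measured as reporter mRNA 24 h after dosing. RT-PCR, 6-FAM labelling, HpaI digestion, capillary electrophoresis; bidirectional fitting versus DMSO baseline.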
# [6] = ATG_AP_1_CIS: Attagene CIS-FACTORIAL HepG2 Assay for human Activator Protein 1 (AP-1) (AID 2282931); settings: HepG2 Attagene cis-factorial AP-1 reporter mRNA; actives raise or lower the signal
# Procedure, shortened: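 Readout is reporter transcript level from endogenous transcription factor activity, quantified by RT-PCR with fluorescent primer extension and capillary electrophoresis. Transiently transfected HepG2 cells, 24 h exposure. Curves fitted both directions versus DMSO.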
# [7] = ATG_AP_2_CIS: Attagene CIS-FACTORIAL HepG2 Assay for human Activator Protein 2 (AP-2) (AID 2282932); settings: HepG2 AP-2 cis-reporter, Attagene transcription factor profiling; actives raise or lower the signal
# Procedure, shortened: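 Cells (HepG2) transfected with promoter-driven reporter constructs, treated 24 h. Total RNA reverse-transcribed, reporter cDNA PCR-amplified, FAM-labelled by primer extension, digested, resolved by capillary electrophoresis. Activity fitted both directions versus DMSO.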
# [8] = ATG_BRE_CIS: Attagene CIS-FACTORIAL HepG2 Assay for human Bone Morphogenetic Protein (BMP) Response Element (BRE) (AID 2282933); settings: HepG2 BMP response element reporter, Attagene transcription factor profiling; actives raise or lower the signal
# Procedure, shortened: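 Read-out: reporter mRNA induction quantified by RT-PCR and capillary electrophoresis after 24 h chemical exposure of transfected HepG2 cells. Endogenous factor activity on the BMP response element; gain or loss fitted against DMSO baseline.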
# [9] = biological target: Retinoic acid receptor alpha (Homo sapiens) (UniProt P10276); experiment: ATG_DR5_RAR_CIS: Attagene CIS-FACTORIAL HepG2 Assay for human Retinoic Acid Receptor Alpha (RARE), DR5 submotif (AID 2282934); settings: HepG2 Attagene cis-factorial RARE DR5 reporter, mRNA; actives raise or lower the signal;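 as to AC50: reporter responds to endogenous RAR alpha beta and gamma in HepG2 not RARA alone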
# Retinoic acid receptor alpha (Homo sapiens), sequence (P10276 whole entry, looked up): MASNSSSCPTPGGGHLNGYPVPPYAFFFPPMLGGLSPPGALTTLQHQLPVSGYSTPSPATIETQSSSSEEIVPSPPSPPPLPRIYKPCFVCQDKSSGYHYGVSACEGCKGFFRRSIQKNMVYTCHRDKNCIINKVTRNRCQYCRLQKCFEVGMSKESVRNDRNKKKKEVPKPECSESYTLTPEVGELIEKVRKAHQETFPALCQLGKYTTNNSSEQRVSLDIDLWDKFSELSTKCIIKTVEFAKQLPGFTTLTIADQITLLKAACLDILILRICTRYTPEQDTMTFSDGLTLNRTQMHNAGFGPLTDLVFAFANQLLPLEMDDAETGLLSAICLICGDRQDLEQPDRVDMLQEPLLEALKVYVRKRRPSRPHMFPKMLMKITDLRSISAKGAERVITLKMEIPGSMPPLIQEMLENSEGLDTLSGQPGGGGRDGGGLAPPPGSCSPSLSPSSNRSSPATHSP
# Procedure, shortened: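 HepG2 cells transiently transfected with multiplexed reporter units under cis (DR5 RARE) promoters, so endogenous transcription factor activity is measured. After 24 h compound exposure, reporter mRNA is quantified by RT-PCR with fluorescent labelling and capillary electrophoresis; bidirectional fitting versus DMSO.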
# [10] = ATG_DR4_LXR_CIS: Attagene CIS-FACTORIAL HepG2 Assay for human Liver X Receptor (LXR), DR4 submotif (AID 2282929); settings: HepG2 Attagene DR4 cis-reporter, mRNA transcription; actives raise or lower the signal
# Procedure, shortened: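 The endpoint is DR4-element-driven reporter transcripts after 24 h chemical exposure of transfected HepG2 cells. These were measured via RT-PCR and capillary electrophoresis, and gain or loss of signal was fitted relative to DMSO controls.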
smiles,measurement,setting,value
CCCc1ccc(O)c(OC)c1,outcome,[1],inactive
same,outcome,[2],inactive
same,outcome,[3],inactive
same,outcome,[4],inactive
same,outcome,[5],inactive
same,outcome,[6],inactive
same,outcome,[7],inactive
same,outcome,[8],inactive
same,outcome,[9],inactive
CC1=NN(c2ccc(S(=O)(=O)O)cc2)C(=O)C1N=Nc1ccccc1 (stereo not drawn),outcome,[1],inactive
same,outcome,[2],inactive
same,outcome,[3],inactive
same,outcome,[4],inactive
same,AC50,[5],10.7 µM (active)
same,outcome,[6],inactive
same,outcome,[7],inactive
same,outcome,[8],inactive
same,outcome,[9],inactive
O=C(O)c1cc(O)c2ccccc2c1O,outcome,[1],inactive
same,outcome,[2],inactive
same,AC50,[3],5.04 µM (active)
same,outcome,[4],inactive
same,AC50,[5],0.0305 µM (active)
same,outcome,[6],inactive
same,outcome,[7],inactive
same,outcome,[8],inactive
same,AC50,[9],22.8 µM (active)
CC(C)(C)N,outcome,[1],inactive
same,outcome,[2],inactive
same,outcome,[3],inactive
same,outcome,[4],inactive
same,outcome,[5],inactive
same,outcome,[6],inactive
same,outcome,[7],inactive
same,outcome,[8],inactive
same,outcome,[9],inactive
C=CCOC(=O)c1ccc(C(=O)OCC=C)c(C(=O)OCC=C)c1,outcome,[1],inactive
same,outcome,[2],inactive
same,outcome,[3],inactive
same,outcome,[4],inactive
same,outcome,[10],inactive
same,outcome,[6],inactive
same,outcome,[8],inactive
same,outcome,[9],inactive
CCc1occc(=O)c1O,outcome,[1],inactive
same,outcome,[2],inactive
same,outcome,[3],inactive
same,outcome,[4],inactive
same,AC50,[5],65.6 µM (active)
same,outcome,[6],inactive
same,outcome,[7],inactive
same,outcome,[8],inactive
same,outcome,[9],inactive
CC(=O)CC(=O)Nc1ccccc1C,outcome,[1],inactive
same,outcome,[2],inactive
same,outcome,[3],inactive
same,outcome,[4],inactive
same,outcome,[5],inactive
same,outcome,[6],inactive
same,outcome,[7],inactive
same,outcome,[8],inactive
same,outcome,[9],inactive
CC1=CCC2CC1C2(C)C (stereo not drawn),outcome,[1],inactive
same,outcome,[2],inactive
same,outcome,[3],inactive
same,outcome,[4],inactive
same,outcome,[6],inactive
same,outcome,[7],inactive
same,outcome,[8],inactive
same,outcome,[9],inactive
Cc1ccc(C)c(OCCCC(C)(C)C(=O)O)c1,outcome,[1],inactive
same,outcome,[2],inactive
same,outcome,[3],inactive
same,outcome,[4],inactive
same,outcome,[5],inactive
same,outcome,[6],inactive
same,outcome,[7],inactive
same,outcome,[8],inactive
same,outcome,[9],inactive
CCCCCCCC(=O)OCC(COC(=O)CCCCCCC)OC(=O)CCCCCCC,outcome,[1],inactive
same,outcome,[2],inactive
same,outcome,[3],inactive
same,outcome,[4],inactive
same,outcome,[5],inactive
same,outcome,[6],inactive
same,outcome,[7],inactive
same,outcome,[9],inactive
O=C(Nc1ccccc1)c1cc(Cl)ccc1O,outcome,[1],inactive
same,AC50,[2],3.19 µM (active)
same,AC50,[3],3.35 µM (active)
same,outcome,[4],inactive
same,AC50,[5],3.62 µM (active)
same,AC50,[6],2.84 µM (active)
same,outcome,[7],inactive
same,AC50,[8],3.15 µM (active)
same,AC50,[9],4.11 µM (active)
CC(CCC(=O)O)(c1ccc(O)cc1)c1ccc(O)cc1,AC50,[1],13.4 µM (active)
same,outcome,[2],inactive
same,outcome,[3],inactive
same,outcome,[4],inactive
same,outcome,[5],inactive
same,outcome,[6],inactive
same,outcome,[7],inactive
same,outcome,[8],inactive
same,outcome,[9],inactive
O=S(=O)(O)c1ccc(N=Nc2c(O)ccc3ccccc23)cc1,outcome,[1],inactive
same,outcome,[2],inactive
same,outcome,[3],inactive
same,outcome,[4],inactive
same,AC50,[5],1.3 µM (active)
same,outcome,[6],inactive
same,outcome,[7],inactive
same,outcome,[8],inactive
same,outcome,[9],inactive
CCCCNC(=S)NCCCC,outcome,[1],inactive
same,outcome,[2],inactive
same,outcome,[3],inactive
same,outcome,[4],inactive
same,outcome,[5],inactive
same,outcome,[6],inactive
same,outcome,[7],inactive
same,outcome,[8],inactive
same,outcome,[9],inactive
Fc1ccc(Br)cc1,outcome,[1],inactive
same,outcome,[2],inactive
same,outcome,[3],inactive
same,outcome,[4],inactive
same,outcome,[5],inactive
same,outcome,[6],inactive
same,outcome,[7],inactive
same,outcome,[8],inactive
same,outcome,[9],inactive
CCCCCCOc1ccc(N)cc1,outcome,[1],inactive
same,outcome,[2],inactive
same,outcome,[3],inactive
same,AC50,[4],155 µM (active)
same,outcome,[5],inactive
same,outcome,[6],inactive
same,outcome,[7],inactive
same,outcome,[9],inactive
CC1=CCC(C(C)C)C=C1 (stereo not drawn),outcome,[1],inactive
same,outcome,[2],inactive
same,outcome,[3],inactive
same,outcome,[4],inactive
same,outcome,[5],inactive
same,outcome,[6],inactive
same,outcome,[7],inactive
same,outcome,[8],inactive
C=CCNCC=C,outcome,[1],inactive
same,outcome,[2],inactive
same,outcome,[3],inactive
same,outcome,[4],inactive
same,outcome,[5],inactive
same,outcome,[6],inactive
same,outcome,[7],inactive
same,outcome,[8],inactive
same,outcome,[9],inactive
CC(C)c1ccc2ncccc2c1,outcome,[1],inactive
same,outcome,[2],inactive
same,outcome,[3],inactive
same,AC50,[4],53.5 µM (active)
same,outcome,[5],inactive
same,outcome,[6],inactive
same,outcome,[7],inactive
same,outcome,[9],inactive
CCC(C)C(=O)OC (stereo not drawn),AC50,[1],0.0271 µM (active)
same,outcome,[2],inactive
same,outcome,[3],inactive
same,outcome,[4],inactive
same,outcome,[5],inactive
same,outcome,[6],inactive
same,outcome,[7],inactive
same,outcome,[9],inactive
CC(=O)OC1CCCCC1C(C)(C)C (stereo not drawn),outcome,[1],inactive
same,outcome,[2],inactive
same,outcome,[3],inactive
same,outcome,[4],inactive
same,outcome,[5],inactive
same,outcome,[6],inactive
same,outcome,[7],inactive
same,outcome,[8],inactive
same,outcome,[9],inactive
C=Cc1ccc(OC(C)=O)cc1,outcome,[1],inactive
same,outcome,[2],inactive
same,outcome,[3],inactive
same,AC50,[4],13.1 µM (active)
same,outcome,[5],inactive
same,outcome,[6],inactive
same,outcome,[7],inactive
same,outcome,[9],inactive
C=C[Si](OCCOC)(OCCOC)OCCOC,outcome,[1],inactive
same,outcome,[2],inactive
same,outcome,[3],inactive
same,outcome,[4],inactive
same,outcome,[5],inactive
same,outcome,[6],inactive
same,outcome,[7],inactive
same,outcome,[9],inactive
C=CCCCCCCCCOC(C)=O,outcome,[1],inactive
same,outcome,[2],inactive
same,outcome,[3],inactive
same,outcome,[4],inactive
same,outcome,[6],inactive
same,outcome,[8],inactive
same,outcome,[9],inactive
CN1CCN(C)CC1,outcome,[1],inactive
same,outcome,[2],inactive
same,outcome,[3],inactive
same,outcome,[4],inactive
same,outcome,[5],inactive
same,outcome,[6],inactive
same,outcome,[8],inactive
same,outcome,[9],inactive

# Source: PubChem BioAssay (EPA / NIEHS)
